Results published in PubChem BioAssay (NCI).
About 83,000 compounds went through this panel and 20% of them were active in at least one assay; those are over-represented in the sample as a whole.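 48-hour exposure, single concentration, 96-well plates; percent growth endpoint where 0 means no net growth. Active: below 10.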 Values without a mark were called inactive. Active and inactive are the calls of the source.

Key:
Test in all cases: NCI-60 one-dose screen, 48 h (100 = growth as untreated, 0 = no growth, -100 = all killed)
Details in all cases: 10 µM unless noted
NCI-H23 lung = test system: NCI-H23 lung
NCI-H226 lung = test system: NCI-H226 lung
NCI-H322M lung = test system: NCI-H322M lung
HOP-62 NSCLC = test system: HOP-62 NSCLC
NCI-H460 lung = test system: NCI-H460 lung
HOP-92 NSCLC = test system: HOP-92 NSCLC
NCI-H522 lung = test system: NCI-H522 lung
A549/ATCC NSCLC = test system: A549/ATCC NSCLC
786-0 renal = test system: 786-0 renal
COLO 205 colon = test system: COLO 205 colon
DU-145 prostate = test system: DU-145 prostate
K-562 leukemia = test system: K-562 leukemia
MALME-3M melanoma = test system: MALME-3M melanoma
MDA-MB-231 breast = test system: MDA-MB-231 breast
RXF 393 renal = test system: RXF 393 renal
SF-268 CNS = test system: SF-268 CNS
SF-295 CNS = test system: SF-295 CNS
SF-539 CNS = test system: SF-539 CNS
UACC-257 melanoma = test system: UACC-257 melanoma
M14 melanoma = test system: M14 melanoma

| SMILES | growth (NCI-H23 lung) | growth (NCI-H226 lung) | growth (NCI-H322M lung) | growth (HOP-62 NSCLC) | growth (NCI-H460 lung) | growth (HOP-92 NSCLC) | growth (NCI-H522 lung) | growth (A549/ATCC NSCLC) | growth (786-0 renal) | growth (COLO 205 colon) | growth (DU-145 prostate) | growth (K-562 leukemia) | growth (MALME-3M melanoma) | growth (MDA-MB-231 breast) | growth (RXF 393 renal) | growth (SF-268 CNS) | growth (SF-295 CNS) | growth (SF-539 CNS) | growth (UACC-257 melanoma) | growth (M14 melanoma) |
| --- | --- | --- | --- | --- | --- | --- | --- | --- | --- | --- | --- | --- | --- | --- | --- | --- | --- | --- | --- | --- |
| CCCCCCCC/C=C\CCCCCCCCOc1ccc(CC(=O)NCC[N+](C)(C)C)cc1 | 67.2% | 70% | 85.6% | 24.3% | 29.9% | 62.3% | 50.7% | 74.1% | 59.6% | -69.1% (active) | 75.6% | 55.1% | 70.2% | 67.4% | -21.8% (active) | 68.6% | 77.8% | 66.8% | 79.7% | 63.7% |
| COc1ccc(C(c2cc(OC)c(OC)c(OC)c2)N2CCN(Cc3ccccc3)CC2)cc1 (stereo not given) | 88.5% | 85.4% | 65.1% | 69.7% | 74.4% | 70.6% | 52.4% | 78.4% | 82.6% | 61.8% | 102% | 26.4% | 74.8% | 71% | 72.3% | 86.4% | 68.7% | 81.2% | 84.2% | 52.8% |
| Nc1c(C(=O)Nc2ccncc2)sc2nc3c(cc12)CCCCC3 | 61.8% | 72.3% | 99.9% | 81.8% | 81.6% | 73% | 73.9% | 89.5% | 79.1% | 86.5% | 89.2% | 51.8% | 90.6% | 90.9% | 84.2% | 99.5% | 71.5% | 73.2% | 76% | 91.9% |
| CCOC(=O)c1c(NC(=O)c2ccc(C(C)(C)C)cc2)sc2cc(O)ccc12 | 89.8% | 87.9% | 87.1% | 95.8% | 98.1% | 96.8% | 96.1% | 91.9% | -92% (active) | 110% | 97.7% | 43.4% | 98.7% | 110% | 115% | 102% | 105% | 90.9% | 97.3% | 86.6% |
| COc1cc(C(=O)/C=C/c2c(-c3cccs3)nc3ccccn23)cc(OC)c1OC | 14.1% | 24.8% | -2.37% (active) | 16.3% | -48.1% (active) | -1.12% (active) | 1.24% (active) | 13.7% | 0.465% (active) | 2.79% (active) | 3.29% (active) | 25.7% | 33.9% | 24.7% | 2.35% (active) | 21% | -29.7% (active) | -27% (active) | 29.9% | 11.7% |
| COc1ccc(/C=C/C(=O)c2cc3c(N)c(C(=O)Nc4ccccc4C)sc3nc2C)cc1 | 36.1% | 53.3% | 35.7% | 32.6% | 1.23% (active) | 79.2% | -28.4% (active) | 20.1% | 21.3% | -30.3% (active) | 13% | 15.3% | 51.7% | 15.5% | -23.1% (active) | 32.3% | 14.2% | -38.2% (active) | 64.8% | 3.29% (active) |
| CCNc1nc(-c2ccc(F)cc2)c(C#N)c(=O)n1C | 73.8% | 55% | 57.2% | 51.8% | 74.7% | -1.14% (active) | 52.1% | 58.9% | 64.3% | 62.8% | 63.4% | 100% | 93% | 33.6% | 44% | 58.5% | 59.7% | 59.7% | 102% | 82.8% |
| O=C1N[C@@H]2[C@@H](O)[C@@H](O)[C@H](O)C[C@H]2c2cc3c(c(O)c21)OCCO3 | -40.9% (active) | -11.3% (active) | -24.3% (active) | -26.5% (active) | 1.26% (active) | -20.1% (active) | -36.1% (active) | -14.3% (active) | -1.5% (active) | -49% (active) | -2.39% (active) | 1.56% (active) | -23.8% (active) | -24.1% (active) | -24.2% (active) | -0.713% (active) | -14.9% (active) | -24.1% (active) | -22.2% (active) | -45.7% (active) |
| CCOc1ccc(NC(=O)c2cc(OC)c(OC)c(OC)c2)cc1 | 45.8% | 68.1% | 52.2% | 56.2% | 17.1% | 44.1% | 42.3% | 46.6% | 32.3% | 11.8% | 54% | 17% | 38.2% | 62.7% | 39.8% | 47.6% | 26.2% | 23.5% | 50.1% | 16.5% |
| Cc1nc2sc(C(=O)Nc3ccc(Cl)cc3)c(N)c2cc1C(O)c1ccccc1 (stereo not given) | 42.6% | 57% | 57.6% | 45.1% | 17.4% | 44.8% | 33.2% | 42.1% | 46.5% | 29.6% | 34.7% | 9.79% (active) | 44.1% | 52.2% | 47.3% | 54.2% | 44.5% | 37.7% | 46.1% | 19.7% |
| O=C(Nc1ccccc1O)c1ccccc1Nc1ccnc(C(F)(F)F)c1 | 94.5% | 70.4% | 114% | 99.5% | 97.3% | 88% | 83.9% | 114% | 104% | 148% | 104% | 86.2% | 112% | 82.5% | 108% | 113% | 107% | 89.1% | 106% | 98.6% |
| Cc1ccc(O)c(NC(=O)c2ccc(CNc3ccnc(C(F)(F)F)c3)cc2)c1 | 81.1% | 74% | 65.3% | 56% | 18.8% | 92.1% | 67.6% | 53% | 48.8% | 152% | 107% | 24.2% | 59.9% | 48.9% | 92% | 79.9% | 17.2% | 35.1% | 71.3% | 49.2% |
| COc1ncc2cc1NS(=O)(=O)c1cccc(c1)C(=O)NCC1=CC=C(S1)c1ncnc3c1SC2=C3C | 10.6% | -30.4% (active) | -65.4% (active) | 4.4% (active) | 2.61% (active) | -17.5% (active) | 4.2% (active) | 1.4% (active) | -23.8% (active) | -35.5% (active) | 9.14% (active) | 4.66% (active) | -39.2% (active) | 10.9% | -62.8% (active) | 0.0661% (active) | -21.6% (active) | -55.3% (active) | -1.33% (active) | -43.9% (active) |
| CCn1cc(C(=O)N/N=C/c2ccc(Br)cc2)c(=O)c2cc(F)c(N3CCNC(C)C3)c(F)c21 (stereo not given) | 91% | 97.3% | 85.8% | 88.8% | -50.8% (active) | 61.2% | 78.5% | 45.3% | 63.9% | 32.1% | 31.4% | -12.6% (active) | 58.7% | 54.8% | 61.3% | 62.6% | 74.5% | 71.4% | 104% | 42.7% |
| CCN(CC)c1ccc(/C=N/NC(=O)c2ccc(Nc3ccnc(C(F)(F)F)c3)cc2)c(O)c1 | 31% | -3.5% (active) | 15.3% | 25.6% | -4.66% (active) | 42.4% | 49.7% | 33.4% | -16.2% (active) | -18% (active) | 30.6% | 87.2% | 14.4% | 24.4% | -0.93% (active) | 18.5% | 7.62% (active) | -46.4% (active) | 49% | 19.3% |
